DRD3 antagonist: antagonists of human D3 dopamine receptor. D3R cells, DiscoveRx beta-arrestin luminescence, antagonist mode; active compounds read low. AID 652054. max response, negative = inhibition, %. P35462. actives 2.5% (n = 360,000); in the data active = max response below about -50%; inconclusive = no clear call, values can overlap the other calls
Target sequence (P35462 whole entry, looked up): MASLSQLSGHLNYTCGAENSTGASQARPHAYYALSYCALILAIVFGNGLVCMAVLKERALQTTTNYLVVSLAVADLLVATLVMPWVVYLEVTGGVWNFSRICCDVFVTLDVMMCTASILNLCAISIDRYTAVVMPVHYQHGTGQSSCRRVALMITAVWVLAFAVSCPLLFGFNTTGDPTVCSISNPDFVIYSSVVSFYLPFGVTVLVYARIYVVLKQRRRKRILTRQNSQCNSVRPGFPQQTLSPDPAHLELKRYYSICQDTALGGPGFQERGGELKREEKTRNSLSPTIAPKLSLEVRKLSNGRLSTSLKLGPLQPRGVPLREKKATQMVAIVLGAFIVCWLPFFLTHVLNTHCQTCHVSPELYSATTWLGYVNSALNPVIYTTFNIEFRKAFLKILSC
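Cells plated overnight at 1500 cells/well, then exposed to library compounds with dopamine controls for 90 minutes at 37 degrees C. DiscoveRx reagent added for 30–60 minutes at room temperature; luminescence read, quantitative HTS format.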
ATXN viability: reduces viability in counter-screen for ATXN expression inhibitors. Potency, µM (highest dose often 56.7 µM), most hits filed as cytotoxic. S2 cells (HEK-293 line with an ATXN2-luciferase reporter) viability, CellTiter-Fluor protease fluorescence, 24 h. actives 0.49% (n = 400,000); also: nearly all actives have a fitted effect of over 40% in size
TGFb inhibitor: inhibitors of TGF-b signaling; HepG2 CAGA-GFP TGF-b/SMAD3 reporter, GFP fluorescence, 18 h; TGF-beta stimulated, 500 pg/mL final; Potency, µM (doses to about 46.1 µM), actives largely listed as inhibitors; actives 1.2% (n = 410,000); also: nearly all actives have a fitted effect of over 65% in size
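Using HEPG2 CAGA-GFP reporter cells at 1000 cells/well, we pinned test compounds, stimulated with recombinant TGF-beta (500 pg/mL final) and measured total well GFP after 18 h.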
D3 ag: agonists of human D3 dopamine receptor. max activation, %. D3R DiscoveRx beta-arrestin cells, luminescence, 90 min. actives 0.58% (n = 410,000). P35462. AID 652048; in the data active = max activation above about 30%
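Cells at 1500/well, incubated overnight, then treated with pinned compounds (dopamine as control) for 90 min at 37 degrees C. DiscoveRx reagent added for 30 - 60 minutes at room temperature; luminescence read.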
ATXN2 expr inh: reduces ATXN2 reporter expression in HEK-293 cells; HEK-293 ATXN2-luciferase reporter, luminescence, 24 h; Potency, µM (series often up to 57 µM), hits mostly inhibitors; actives 0.72% (n = 360,000); AID 1745845; also: nearly all actives have a fitted effect of over 55% in size
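qHTS (up to 57 uM final) was run with 24 h compound exposure of reporter cells at 37 °C. Each well was multiplexed: SteadyGlo luminescence measured ATXN2-luciferase expression after a fluorogenic Gly-Phe-AFC viability readout (25 uM final).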
HepG2 tox: counter-screen for TGF-b inhibitors: cytotoxicity in HepG2 cells. HepG2 CAGA-GFP viability, ATP luminescence, 18 h. Potency, µM (series often up to 46.1 µM), most hits filed as cytotoxic. actives 0.76% (n = 410,000). AID 588856
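HepG2 CAGA-GFP cells (1000/well, DMEM with 1% FBS) received compound, then TGF-beta at 500 pg/mL final, and were incubated 18 hours at 37 degrees C. Viability was read by CellTiter-Glo luminescence. Media-only wells were set as complete cell-killing and DMSO as no toxicity.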
Each line names hits and unclear results; the compound was inactive in the other large screens. An excerpt weighted towards active compounds, which were near 4.8% of everything screened. Unless noted, calls follow the shape of the dose curve; as a rule, active = well fitted curve in the direction sought with a large enough effect; inconclusive = small, poorly fitted or top-dose-only effect, or another doubt; inactive = no such curve, though single readings can be large; an effect the other way counts as inactive or inconclusive.

Cc1ccc2c(c1)N(C)/C(=C/c1cccc[n+]1C)S2	ATXN2 expr inh inconclusive, HepG2 tox 11µM
O=C(Nc1ccc(Cl)cc1)Nc1cccc(C(=O)O)c1	ATXN2 expr inh 8.9µM
COc1cc(-c2noc(-c3ccc(NCc4cccnc4)c([N+](=O)[O-])c3)n2)cc(OC)c1OC	none (no result: DRD3 antagonist)
Cc1ccc(CN2CCN(CCC(C)C)C(CCO)C2)s1 (configuration not stated)	DRD3 antagonist inconclusive
COc1ccc(-c2ccc(C(=O)NCC3Cc4cccc(-c5nc(C)cnc5C)c4O3)o2)cc1 (configuration not stated)	none (no result: DRD3 antagonist, TGFb inhibitor, D3 ag, ATXN2 expr inh, HepG2 tox)
COc1ccc(NC(=S)N(CCCN2CCCCC2)Cc2cccs2)cc1	DRD3 antagonist -87
Cc1[nH]cnc1-c1ccc(Cl)cc1	none (no result: DRD3 antagonist, TGFb inhibitor, D3 ag, HepG2 tox)
CC1=C(C(N)=O)C(c2ccccc2)n2nc(-c3ccncc3)nc2N1 (configuration not stated)	none
CC(=O)Oc1c(Cl)cc(Cl)cc1/C=C/c1ccc2ccccc2n1	D3 ag 39 (no result: ATXN viability)
COCCn1nnnc1C(c1ccccc1OC)N1CCN(C(=O)c2ccco2)CC1 (configuration not stated)	none
CCOC(=O)c1c(N2C(=O)C=CC2=O)sc(C)c1C	ATXN viability inconclusive, TGFb inhibitor 16µM, ATXN2 expr inh inconclusive
O=C(c1ccc2c(c1)OCO2)N(Cc1cc2ccc(F)cc2nc1N1CCC(O)CC1)CC1CCCO1 (configuration not stated)	none (no result: DRD3 antagonist, TGFb inhibitor, D3 ag, ATXN2 expr inh, HepG2 tox)
O=C(CCCCn1c(=O)[nH]c2ccsc2c1=O)N1CCN(c2cccc(C(F)(F)F)c2)CC1	ATXN viability inconclusive, TGFb inhibitor 10µM, ATXN2 expr inh inconclusive (no result: DRD3 antagonist)
O=C(NCC1CCC2(CCN(Cc3c[nH]c4ccccc34)CC2)O1)C1CCOCC1 (configuration not stated)	none (no result: DRD3 antagonist, TGFb inhibitor, D3 ag, ATXN2 expr inh, HepG2 tox)
CCCCCCCCCn1c2c(c(=N)c3c1CCC3)CCCC2	ATXN viability inconclusive, TGFb inhibitor 6.3µM, ATXN2 expr inh inconclusive
Cc1ccc(NC(=O)c2ccc([N+](=O)[O-])o2)cc1S(=O)(=O)N1CCOCC1	TGFb inhibitor 14µM, ATXN2 expr inh inconclusive
CSc1ccc(CN2CCC(C)(Oc3ccc4ccccc4c3)C2)cc1 (configuration not stated)	DRD3 antagonist inconclusive
COc1ccc(C2/C=C\CN(C(=O)C3CCCCC3)C(C)C(=O)N2Cc2ccc(F)cc2)cc1 (configuration not stated)	TGFb inhibitor inconclusive (no result: DRD3 antagonist, ATXN viability, D3 ag, ATXN2 expr inh)
CN(C)S(=O)(=O)c1ccc(NC(=O)CN2CCC(Cc3ccccc3)CC2)cc1	ATXN viability inconclusive (no result: ATXN2 expr inh)
COc1ccccc1N1CCN(C(CNS(=O)(=O)c2cccs2)c2cccnc2)CC1 (configuration not stated)	DRD3 antagonist -50.1
Cc1ccccc1NC(=O)c1c(NC(=O)c2ccccc2)sc2c1CCC2	none (no result: DRD3 antagonist)
Cc1cc(C(c2ccc(C)o2)c2ccc(C)o2)c(O)c([N+](=O)[O-])c1	DRD3 antagonist -97
O=C(Nc1ccn(CCCNCc2cccc3ccccc23)c(=O)n1)OCc1ccccc1	DRD3 antagonist -51, ATXN viability inconclusive, TGFb inhibitor inconclusive
COc1ccc(NC(=O)Cn2cc(C(=O)c3ccc(C)c(C)c3)c(=O)c3cc(OC)ccc32)cc1	none (no result: DRD3 antagonist)
COc1cccc(-c2nc(CS(=O)(=O)CC(=O)NCCc3ccccc3)c(C)o2)c1	none
O=C(Nc1nc(-c2ccccn2)cs1)c1cc(Cl)ccc1[N+](=O)[O-]	TGFb inhibitor 11µM, ATXN2 expr inh 7.5µM
CCOc1ccc(S(=O)(=O)N2CCN(c3nc(-c4ccccc4)nc4ccccc34)CC2)cc1OCC	none (no result: DRD3 antagonist, ATXN viability, D3 ag, ATXN2 expr inh)
CC(=O)CSc1ccc(-c2nc3ccccc3[nH]2)cn1	HepG2 tox 10µM
NC(c1csc(Nc2cc(NCc3ccco3)ncn2)n1)c1ccccc1Cl (configuration not stated)	ATXN viability inconclusive, TGFb inhibitor inconclusive
C[C@H](CO)N1C[C@H](C)[C@@H](CN(C)Cc2ccc(Oc3ccccc3)cc2)Oc2c(NC(=O)C3CC3)cccc2C1=O	ATXN viability inconclusive, TGFb inhibitor inconclusive, D3 ag 35, ATXN2 expr inh inconclusive
CC(C)(C)OC(=O)N(CCc1ccccc1)Cc1ccccc1OCc1cccc(NC(=O)C2CCCC2)c1	DRD3 antagonist -50
CCC1Nc2ncnc(N3CCN(c4ccccn4)CC3)c2N(Cc2ccc(Br)cc2)C1=O (configuration not stated)	DRD3 antagonist -142
O=C(CCN1CCN(c2ccccc2)CC1)N/N=C/c1ccccc1OC(F)F	DRD3 antagonist -70, TGFb inhibitor inconclusive, ATXN2 expr inh inconclusive
CCCc1cc(=O)[nH]c2nnc(SCC(=O)Nc3ccc(OC)cc3)n12	TGFb inhibitor inconclusive (no result: DRD3 antagonist, ATXN viability, ATXN2 expr inh)
CCOc1ccc(-c2cccc(NS(=O)(=O)c3c(C)cc(C)cc3C)c2)nn1	ATXN viability inconclusive, TGFb inhibitor 20µM, ATXN2 expr inh inconclusive (no result: DRD3 antagonist)
C/C=C1\COC(C(=O)NC)(C(F)(F)F)C=C1C=C1CCCCC1 (configuration not stated)	TGFb inhibitor 16µM (no result: DRD3 antagonist, ATXN viability, D3 ag, ATXN2 expr inh)
Cc1ccc(-c2nc(=Nc3c(C)cc(C)cc3C)sn2-c2ccccc2)cc1	TGFb inhibitor 5.6µM (no result: DRD3 antagonist, ATXN viability, D3 ag, ATXN2 expr inh)
COc1ccc(/C=N/NC(=O)Cn2nc([N+](=O)[O-])cc2C)c(OC)c1OC	none (no result: ATXN2 expr inh)
Cc1ccc(CN2CCC(c3nc4ccc(Cl)cc4[nH]3)CC2)cc1	DRD3 antagonist -93, TGFb inhibitor inconclusive, ATXN2 expr inh inconclusive
CC[C@H](CC[C@@H](C)[C@H]1CC[C@H]2[C@@H]3CC=C4C[C@@H](O)CC[C@]4(C)[C@H]3CC[C@]12C)C(C)C	none (no result: DRD3 antagonist, ATXN viability, TGFb inhibitor, ATXN2 expr inh, HepG2 tox)
COc1cc(/C=C/CN2CCN(Cc3ccc(C)o3)C(CCO)C2)ccc1O (configuration not stated)	DRD3 antagonist -61.5
COc1ccc(-c2ccc(OC)cc2)cc1	DRD3 antagonist inconclusive
CCOc1cc(N(CC)CC)ccc1/C=C(/C#N)c1nc2ccccc2[nH]1	DRD3 antagonist -54, ATXN viability inconclusive
COC(=O)C1=C(C)N(CC2CC2)C(=NCc2cccc(Cl)c2)N[C@H]1c1ccccc1	TGFb inhibitor inconclusive
CCc1cccc(CC)c1NC(=O)c1cc(S(=O)(=O)N2CCc3ccccc32)cn1C	TGFb inhibitor inconclusive (no result: DRD3 antagonist, ATXN viability, ATXN2 expr inh)
CCn1cc(S(=O)(=O)c2ccc(C)cc2)[nH]c1=O	none
COc1ccc(CN2CCN(C3CCSCC3)CC2CCO)c(C)c1C (configuration not stated)	DRD3 antagonist -64.3
COCCNC(=O)C(c1cccs1)N(Cc1cccs1)C(=O)Cn1nnc2ccccc21 (configuration not stated)	none
CCC(C)(C)n1nnnc1C(c1ccccc1OC)N1CCN(C(=O)c2ccco2)CC1 (configuration not stated)	D3 ag 31
C[C@H](CO)N1C[C@H](C)[C@@H](CN(C)CC2CCCCC2)Oc2ccc(NC(=O)Cn3cnnn3)cc2C1=O	D3 ag 35
CC(=O)c1cccc(CN2CCN(Cc3ccc(F)cc3)C(CCO)C2)c1 (configuration not stated)	DRD3 antagonist inconclusive (no result: ATXN2 expr inh)
NCCCC[C@H](NC(=O)[C@@H]1CCCN1C(=O)[C@@H]1CSSC[C@H](N)C(=O)N[C@@H](Cc2ccc(O)cc2)C(=O)N[C@@H](Cc2ccccc2)C(=O)N[C@@H](CCC(N)=O)C(=O)N[C@@H](CC(N)=O)C(=O)N1)C(=O)NCC(N)=O	none (no result: DRD3 antagonist, TGFb inhibitor, ATXN2 expr inh, HepG2 tox)
CCCCNC(=O)Cn1c(=O)cc(C)c2c(C)nn(-c3cccc(Cl)c3C)c21	none (no result: DRD3 antagonist)
CCOc1ccc(N/C(SC)=C(/C#N)C(N)=O)cc1	DRD3 antagonist -53
COc1ccc(S(=O)(=O)NCC(c2ccco2)S(=O)(=O)c2cccs2)cc1F (configuration not stated)	TGFb inhibitor inconclusive (no result: DRD3 antagonist, ATXN viability, ATXN2 expr inh)
CC(Oc1ccc2c(c1)c1ccnc3c4ccccc4c(=O)n2c13)C(=O)NCCN1CCOCC1 (configuration not stated)	HepG2 tox 11µM
